Source: PubChem
The list is not random: actives were taken first. Their share in the collection is about 1.6%.
HTR5A ag – counter-screen for OPRM1-OPRD1 agonists: human HTR5A agonism; HTR5A agonist assay, luminescence, cell-based; 340,000 compounds, 0.61% hits; P47898; activation, % at 9.3 µM; in the data active = activation mostly above about 9.5%, no sharp cut-off; inactive = mostly below about 7.6%;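 note: 0% = cells with vehicle only and 100% = reference agonist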
Target sequence (P47898 whole entry, looked up): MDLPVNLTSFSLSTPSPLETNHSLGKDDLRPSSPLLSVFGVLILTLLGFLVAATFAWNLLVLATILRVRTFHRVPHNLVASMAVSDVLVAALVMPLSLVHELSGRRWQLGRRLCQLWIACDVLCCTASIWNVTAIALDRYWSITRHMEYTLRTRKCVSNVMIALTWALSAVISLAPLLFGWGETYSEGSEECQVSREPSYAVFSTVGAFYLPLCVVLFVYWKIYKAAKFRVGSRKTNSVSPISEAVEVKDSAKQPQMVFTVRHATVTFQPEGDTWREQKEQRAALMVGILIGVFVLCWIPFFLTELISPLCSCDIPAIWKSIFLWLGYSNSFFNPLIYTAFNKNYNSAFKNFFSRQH
HTR2A ag – activates the mouse 5-HT2A serotonin receptor | AID 624169 | CHO-K1 mHTR2A beta-arrestin complementation, luminescence; percent of 30 µM serotonin response | 360,000 compounds, 0.66% hits | P35363 | activation, % at 7.6 µM;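 active = activation above a run cutoff, the mean activation of all tested compounds plus 3 SD, cut at about 14% in these data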;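 note: 0% = plate median of compound wells and 100% = 30 µM serotonin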
OPRM1-OPRD1 inv – inverse agonist of human OPRM1-OPRD1 heterodimerization. cell-based MOR-DOR heterodimer luminescence, inverse agonism. 340,000 compounds, 0.21% hits. inhibition, % at 9.3 µM; in the data active = inhibition above about 22%, passing the limit was not always enough;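 note: 0% = cells with DMSO and 100% = wells without cells with DMSO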
OPRM1-OPRD1 ag – OPRM1-OPRD1 heterodimerization agonism; 340,000 compounds, 0.3% hits; activation, % at 9.3 µM; cells, luminescence;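 note: 0% = vehicle-treated cells and 100% = reference agonist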
HTR5A inv ctr – counter-screen for OPRM1-OPRD1 inverse agonists: human HTR5A inverse agonism. 340,000 compounds, 0.083% hits. inhibition, % at 9.3 µM. HTR5A cell line, luminescence. AID 504634. P47898; in the data active = inhibition mostly above about 23%, no sharp cut-off; inactive = mostly below about 18%;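 note: 0% = cells with DMSO and 100% = no-cell wells with DMSO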
OPRM1-D1 ag cf – confirmation of human OPRM1-OPRD1 heterodimerization agonists | shares compounds with OPRM1-OPRD1 ag | cells, MOR-DOR heterodimerization, luminescence complementation | activation, % at 9.3 µM | 830 compounds, 45% hits | AID 504904;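 note: 0% = vehicle-treated cells and 100% = reference agonist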
HTR5A ag ctr2 – counter-screen for OPRM1-OPRD1 agonists: human HTR5A agonism. shares compounds with OPRM1-OPRD1 ag. activation, % at 9.3 µM. 830 compounds, 8% hits. HTR5A agonist counterscreen, cell luminescence; in the data active = activation above about 17%;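 note: 0% = vehicle-treated cells and 100% = reference agonist response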
An asterisk follows results filed as active; i = inactive; . = not tested or not shown; ! = repeats disagree. Cut-off read from the data, not from the text of the source, unless noted: active = activation above about 18%; inactive = the rest.

SMILES | HTR5A ag | HTR2A ag | OPRM1-OPRD1 inv | OPRM1-OPRD1 ag | HTR5A inv ctr | OPRM1-D1 ag cf | HTR5A ag ctr2
Cc1ccc(NC(=O)c2ccccc2-c2cc(C)no2)cc1 | -7 | 1 | 13 | -3 | 17 | . | .
CC(C)c1ccc(NC(=O)C2C3C=CC4(O3)C2C(=O)N(CCCN2CCCCC2)C4C(=O)NC2CCCCC2)cc1 (stereo not drawn) | 3 | 3 | -212 | 26* | -8 | -1 | -8
O=C(C(=O)N1CCCC1)c1c(-c2ccccc2)[nH]c2ccccc12 | -3 | -7 | 14 | -3 | 11 | . | .
OCCN(CCO)c1ccc(C(c2ccc(Cl)cc2)c2ccc(N(CCO)CCO)cc2Cl)c(Cl)c1 | 1 | -1 | 3 | -1 | 16 | . | .
Cc1cc(C)cc(Oc2coc3cc(OC(=O)c4cccnc4)ccc3c2=O)c1 | -4 | 1 | -118 | 22* | 13 | 2 | 0
Cc1cc(N2CCN(c3ccc([N+](=O)[O-])c4cccnc34)CC2)c2ccccc2n1 | 2 | -3 | -216 | 36* | -5 | 52* | 10
Cc1csc2ncnc(N3CCN(C(=S)Nc4ccc(C(F)(F)F)cc4)CC3)c12 | . | -4 | . | . | . | . | .
Cc1cccc(NC(=O)c2cc(-c3cc(C)ccc3O)n[nH]2)c1 | -1 | 1 | -102 | 18* | 5 | 14 | 1
CC(CN1CCOCC1)OC(=O)/C=C/c1ccccc1 (stereo not drawn) | 8 | -3 | -8 | 1 | -20 | . | .
O=C(COC(=O)/C=C/c1ccco1)Nc1ccccc1 | -2 | 3 | 10 | -2 | 7 | . | .
O=C(NCCN1CCC(n2c(=O)[nH]c3ccccc32)CC1)c1ccncc1 | . | -1 | . | . | . | . | .
Cc1ccc(C)c(NC(=O)CS(=O)(=O)c2c[nH]c3ccccc23)c1 | 1 | 0 | -3 | 1 | -26 | . | .
COc1cc(C(=O)N2CCCCC2c2cc(C(=O)NC(C)C)no2)cc(OC)c1C (stereo not drawn) | . | -4 | . | . | . | . | .
O=C(Cn1ncc2c([nH]c3ccccc32)c1=O)N1CCc2ccccc2C1 | -3 | -5 | -176 | 32* | -19 | 26* | 1
Cc1ccccc1OCc1nc(-c2ccc(NC(=O)c3ccc4c(c3)OCO4)cc2)no1 | 10 | 0 | -88 | 21* | -26 | 1 | 2
CCOC(=O)C1(Cc2ccc(Cl)cc2)CCN(Cc2cn(CC)nc2C)CC1 | 6 | -3 | -102 | 21* | -18 | 11 | 0
CCOc1ccc(NC(=S)N2CCN(S(=O)(=O)c3ccccc3)CC2)cc1 | -4 | 3 | -128 | 31* | 11 | 1 | -1
CCOC(=O)C1(CC2CCCCO2)CCN(Cc2ccccc2-c2ccco2)CC1 (stereo not drawn) | 3 | -3 | i | 379* | 3 | 10 | 4
CCOc1cccc2sc(N(CCCN(C)C)C(=O)c3ccc(S(=O)(=O)N4CCc5ccccc5C4)cc3)nc12 | -1 | -7 | -8 | 1 | -2 | . | .
CCc1cccc(CC)c1NC(=S)NCC(c1cccnc1)N(C)C (stereo not drawn) | -2 | 2 | i | 150* | 14 | -2 | 0
O=C(COC(=O)c1ccc(Cl)c(S(=O)(=O)N2CCCCC2)c1)NCCc1ccccc1 | 4 | 1 | -22 | 3 | -25 | . | .
COc1ccc(C)cc1N(CC(=O)Nc1cccnc1)S(=O)(=O)c1ccc(C)cc1 | 4 | -1 | -345 | 69* | 8 | 0 | -1
Cc1ccc(S(=O)(=O)N(C)CC(=O)N(CC(C)C)C2CCS(=O)(=O)C2)cc1 (stereo not drawn) | -1 | -1 | 4 | -1 | 3 | . | .
CN(C)C(CNC(=O)Nc1cccc(Cl)c1)c1cccnc1 (stereo not drawn) | 5 | -5 | i | 202* | -4 | 4 | -4
CC(=O)Nc1ccc(C2(c3ccc(NC(C)=O)cc3)C(=O)Nc3ccccc32)cc1 | 0 | 4 | -32 | 6 | -17 | . | .
SMILES | HTR5A ag | HTR2A ag | OPRM1-OPRD1 inv | OPRM1-OPRD1 ag | HTR5A inv ctr | OPRM1-D1 ag cf | HTR5A ag ctr2
COC(=O)CCCC1=CC2=CC(=O)C(C)(OC(=O)c3cccs3)C(=O)C2=CN1CCN1CCOCC1 (stereo not drawn) | 7 | 0 | 4 | -1 | -14 | . | .
OC(CNC1CCCc2ccccc21)COc1ccc2ccccc2c1 (stereo not drawn) | 2 | -3 | -208 | 42* | -5 | 31* | 9
CC1CCN(S(=O)(=O)c2cccc(C(=O)N3CCN(c4ccc(F)cc4)CC3)c2)CC1 | -3 | 7 | -25 | 4 | 5 | . | .
O=C(COc1ccccc1F)NCC(c1ccc(F)cc1)N1CCOCC1 (stereo not drawn) | 2 | -1 | 12 | -3 | -5 | . | .
CCOC(=O)C1(Cc2cccc(F)c2)CCN(Cc2cnn(CC)c2)CC1 | 1 | -1 | -332 | 68* | -16 | -3 | -9
NC(=O)c1ccc(NC(=O)COc2ccc(-n3cnnn3)cc2)cc1 | 14 | 2 | 9 | -2 | -36 | . | .
CN(C)C(CNC(=O)c1cc2ccccc2o1)c1ccco1 (stereo not drawn) | 5 | -11 | -93 | 22* | -12 | 147* | 0
CC1=CC(=NOC(=O)/C=C/c2ccccc2)C=C(C)C1=O | 1 | 4 | -12 | 2 | -3 | . | .
O=C(COC(=O)CC1CCCC1)Nc1cccc(F)c1 | -3 | 4 | i | 323* | 7 | -2 | 0
COc1ccc(C(=O)NC2CCCc3c2cnn3-c2cccc(C)c2C)o1 (stereo not drawn) | 1 | 0 | 2 | 0 | -3 | . | .
O=C(Nc1cc(C(F)(F)F)ccc1-n1cncn1)c1ccc(-c2ccccc2)cc1 | 0 | -4 | -31 | 6 | 5 | . | .
Cc1ccc(C(=O)C(C)OC(=O)Cn2cnc3c2c(=O)n(C)c(=O)n3C)cc1 (stereo not drawn) | -4 | -2 | 2 | 0 | 11 | . | .
Cc1cccc(Cc2ccc(Cl)nn2)c1 | 1 | -3 | 6 | -1 | -2 | . | .
CCN1c2ccccc2-c2nc3ccccc3n2C1c1cccs1 (stereo not drawn) | 2 | -5 | 9 | -1 | 14 | . | .
Cc1ccc(CC(=O)NCC(c2ccco2)N(C)C)cc1C (stereo not drawn) | -6 | -6 | -387 | 69* | 15 | 56* | 1
CN(C)C(CNC(=O)c1ccc(C(F)(F)F)cc1)c1ccco1 (stereo not drawn) | 3 | -1 | -209 | 51* | -8 | 52* | 1
CC(C)N1CC(C(=O)Nc2ccccc2)CC1=O (stereo not drawn) | 2 | 5 | 10 | -2 | -31 | . | .
CCc1nc2c(OCc3ccccc3C(=O)OC)cccn2c1N(C)C(=O)c1cccs1 | . | -1 | . | . | . | . | .
Cc1cc(/C=C2\SC(=S)N(C)C2=O)c(C)n1-c1cccc(O)c1 | -1 | -2 | -158 | 30* | -11 | -1 | -4
S=c1nc(NCCc2ccccc2Cl)c2ccccc2[nH]1 | 5 | 1 | -108 | 23* | -20 | 12 | 8
